{"source": "PubChem BioAssay (NCI)", "note": "The panel holds about 83,000 compounds, 20% with a hit somewhere; the sample as a whole holds those more often.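 Cell lines were cultured in 96-well plates, exposed to a single compound concentration, and assessed for percent growth 48 hours later.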 Values without a mark were called inactive. Activity calls are given as the source filed them. The calls were made as follows: active = growth percent below 10; inactive = the rest."}
{"system": "NCI-H522 lung", "assay": "NCI-60 one-dose screen, 48 h (100 = growth as untreated, 0 = no growth, -100 = all killed)", "details": "10 µM unless noted"}
{"smiles": "Cc1nc2sc(C(=O)Nc3cccc(Cl)c3C)c(N)c2cc1C(=O)/C=C/c1ccccc1", "growth": "-49.8% (active)"}
{"smiles": "CN1CCN(Cc2ccc(NC(=O)c3cncc(C#Cc4cnc(N)cc4C#N)c3)cc2C(F)(F)F)CC1", "growth": "9.51% (active)"}
{"smiles": "c1cc(OCCN2CCCC2)ccc1CNc1ccc2nc(CCC3CCCCC3)[nH]c2c1", "growth": "63.2%"}
{"smiles": "CCN(CC)CCOc1ccc2c(-c3ccccc3)c(-c3ccc(OC)cc3)c(=O)oc2c1", "growth": "66.8%"}
{"smiles": "O=C1/C(=C/c2c[nH]c(=O)[nH]c2=O)SC(=S)N1Cc1ccccc1", "growth": "90.7%"}
{"smiles": "CCN(CC)CCCNc1cc(OC)c(OC)c2cccnc12", "growth": "20.9%"}
{"smiles": "COc1cc(Cc2cc(OC)c(O)c(OC)c2)cc(OC)c1O", "growth": "56.5%"}
{"smiles": "CSc1ccc(N2C(=N)C(=S)N(c3ccc(C)cc3)C2=O)cc1", "growth": "80.5%"}
{"smiles": "CCOC(=O)/C(=C(/C)NCC(C)C)c1cc(O)c(O)c2c(C)cc(=O)[nH]c12", "growth": "26.8%"}
{"smiles": "C/C(=C(\\c1ccc(OCCN2CCCCCC2)cc1)c1ccc(OC(=O)c2ccccc2)cc1)c1ccc(Cl)cc1", "growth": "51%"}
{"smiles": "COCCn1cc(-c2csc(-c3c[nH]c4ccc(F)cc34)n2)c2cccnc21", "growth": "-11.7% (active)"}
{"smiles": "Cc1ccc2cnc(N)c(C#Cc3cc(C(=O)Nc4ccc(CN5CCN(C)CC5)c(C(F)(F)F)c4)cnc3C)c2c1", "growth": "-10.2% (active)"}
{"smiles": "O=C(NNc1nc2cc(F)ccc2n2c(CN3CCOCC3)ccc12)c1ccccc1", "growth": "9.17% (active)"}
{"smiles": "COc1ccc(-c2nc(SCC(=O)Nc3nc4ccc(C)cc4s3)[nH]c(=O)c2C#N)cc1OC", "growth": "105%"}
